# Test results from PubChem BioAssay.
# Activity calls are given as the source filed them. How the calls were made is not given here.
# Biological target: Pantothenate synthetase (Mycobacterium tuberculosis (strain ATCC 25618 / H37Rv)) (UniProt P9WIL5)
# Assay: Coupled enzyme confirmation of inhibitors against recombinant Mtb PanC (AID 375);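 further: 0% = full reaction with vehicle and 100% = no enzyme background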
# Details: coupled enzyme assay; at 10 µM, active compounds read high
# Chain of Pantothenate synthetase (Mycobacterium tuberculosis (strain ATCC 25618 / H37Rv)) (P9WIL5 whole entry, looked up): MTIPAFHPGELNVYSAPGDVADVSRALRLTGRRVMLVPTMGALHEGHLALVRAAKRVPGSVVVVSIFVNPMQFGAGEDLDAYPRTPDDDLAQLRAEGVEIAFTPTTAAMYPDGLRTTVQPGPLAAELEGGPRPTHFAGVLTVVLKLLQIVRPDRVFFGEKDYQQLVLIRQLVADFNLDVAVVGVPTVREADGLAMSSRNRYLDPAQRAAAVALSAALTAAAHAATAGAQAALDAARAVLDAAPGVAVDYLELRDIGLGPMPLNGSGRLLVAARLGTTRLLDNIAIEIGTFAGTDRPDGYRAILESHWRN
row,SMILES,inhibition
1,CN1CCCc2cc(C#N)c(=O)[nH]c21,5% (inactive)
2,Fc1cccc(Nc2ncnc3c2cnn3-c2ccccc2)c1,2% (inactive)
3,O=C(/C=C/c1ccccc1)c1ccccc1,0% (inactive)
4,CC1=C(/C=C/C(C)=C/C=C/C(C)=C/C(=O)O)C(C)(C)CCC1,0% (inactive)
5,Cc1ccc(O)c(-c2cc3ccccc3[nH]2)c1,0% (inactive)
6,O=C(CSc1ncnc2c1cnn2-c1ccccc1)Nc1ccccc1,5% (inactive)
7,C=CCSc1nc2c(c(=O)[nH]c(=O)n2C)n1C(C)C,0% (inactive)
8,O=S(=O)(CCOc1ccccc1)c1nc2ccccc2[nH]1,0% (inactive)
9,Cc1cccc(CCNC(=O)C2CCCN(S(=O)(=O)c3cnc[nH]3)C2)c1 (configuration not stated),5% (inactive)
10,O=S(=O)(NCc1ccccn1)c1ccc2c(c1)OCCO2,0% (inactive)
11,COC(=O)[C@H](C)NC(=O)Nc1cc(OC)ccc1OC,0% (inactive)
12,CN1CCN(C(=O)c2cnn3c(C(F)F)cc(C4CC4)nc23)CC1,6% (inactive)
13,CCc1nnc(NC(=O)c2cc3c(s2)CCCCC3)s1,0% (inactive)
14,CCOC(=O)c1[nH]c2ccccc2c1NC(=O)c1ccco1,0% (inactive)
15,C/C(=N\O)c1ccc2c3c([nH]c2c1)CCCC3,2% (inactive)
16,Cc1c(C(=O)O)sc2ncn(C)c(=O)c12,0% (inactive)
17,CC(=O)Nc1ccc(OC(=O)c2cccs2)cc1,0% (inactive)
18,Cc1ccc(-c2cc(C(=O)NCCN3CCOCC3)no2)cc1,3% (inactive)
19,CCOC(=O)c1sc2nc(NC(=O)COc3ccccc3)sc2c1C,0% (inactive)
20,CCOC(=O)CSc1nc(N)c2c3c(sc2n1)CCCC3,0% (inactive)
21,Nn1cnnc1SCC(=O)Nc1ccc2c(c1)OCCO2,0% (inactive)
22,N#Cc1c(/N=C/c2cccs2)sc2c1CCCCC2,0% (inactive)
